Measurements: publication PMC7819943, “Rice protein-binding microarrays: a tool to detect cis-acting elements near promoter regions in rice”
In all, about 35,000 sequences were measured (“fluorescence intensity (a.u.)”: median about 10,000, highest 2% from about 52,000 on). The sample holds the highest values, similar sequences and a random draw of the others, so the mix is not that of the screen.

Molecular target: T1, OsWOX13 (Oryza sativa, UniProt Q5QMM3 1-267)
T1 sequence: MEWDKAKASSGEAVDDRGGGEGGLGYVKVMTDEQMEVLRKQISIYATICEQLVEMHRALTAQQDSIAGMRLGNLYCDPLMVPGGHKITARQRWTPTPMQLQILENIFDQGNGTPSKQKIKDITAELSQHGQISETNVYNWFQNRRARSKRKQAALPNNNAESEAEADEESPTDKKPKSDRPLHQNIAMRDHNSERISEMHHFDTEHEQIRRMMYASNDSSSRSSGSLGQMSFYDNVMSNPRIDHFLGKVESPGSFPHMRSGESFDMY
Experiment: protein-binding microarray (RPBM); PBS, 2% BSA, 51.3 ng/ul salmon testes DNA, 50 uM zinc acetate, 200 nM TF, 25 C, 1 h; high values mean tight binding
Settings: protein: recombinant; tags: N-terminal polyhistidine and DsRed monomer fusion (pET32a); label: CyDye5-dUTP incorporated in the synthesized complementary strand; 3' TTTTT single-stranded linker to array surface; dsDNA, one strand shown
How it was run: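 Using Ni–NTA, transcription factors fused N-terminally to polyhistidine and DsRed were purified after expression in E. coli BL21-CodonPlus. These were incubated at 200 nM with a blocked, double-stranded custom Agilent array for 1 h at 25 °C in a buffer containing 50 µM zinc acetate, and the array was washed. The binding signal is per-feature fluorescence intensity (arbitrary units) on an Axon 4000B scanner.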

Sequence	binding signal
TGAGTAAATGTGTTGTTGTTAATTGCTATATGTACAGTTGCGGAGTCACCTAGTGCAG	5280 fluorescence intensity (a.u.)
ATGGAATTGATTAGAAGCCAGCCAGGCAGGGGAGGGTCGTCGGAGTCACCTAGTGCAG	33900 fluorescence intensity (a.u.)
GAATCTATTGAGCCTAATTAATCCATGATTAGCCTATGTGCGGAGTCACCTAGTGCAG	7730 fluorescence intensity (a.u.)
ATTTAATGTACAATCATGCTTTTCCGTACTAAATTTTGTTCGGAGTCACCTAGTGCAG	14800 fluorescence intensity (a.u.)
ATTTTAATTTTAATTATTAATACTCCATTAGCATTTAGTTCGGAGTCACCTAGTGCAG	18200 fluorescence intensity (a.u.)
AAGATACGTGATTGAAATCATTCCATTATGGACGACATTGCGGAGTCACCTAGTGCAG	54000 fluorescence intensity (a.u.)
CTCTGTAACTATATAATTTCGTGCCAGATCGAAACTATGTCGGAGTCACCTAGTGCAG	4040 fluorescence intensity (a.u.)
ATAATTAGACTTCTTGTTGCCTTCACCTATTTTAACACATCGGAGTCACCTAGTGCAG	13000 fluorescence intensity (a.u.)
ATTAATAATGTATAATTTATTTTAGTGGTATTAATGTTGTCGGAGTCACCTAGTGCAG	22400 fluorescence intensity (a.u.)
CACTGACGGAGAAATTTACCGGTCAATGGCCGTCGTCGGTCGGAGTCACCTAGTGCAG	18000 fluorescence intensity (a.u.)
TCTGACCTGAAAGTCTCAATCAGACAGCTTTCGAAAAGGACGGAGTCACCTAGTGCAG	4260 fluorescence intensity (a.u.)
TGTAATAATAATTTAATCGATCTTTCAAGGGGCATTCTCGCGGAGTCACCTAGTGCAG	8040 fluorescence intensity (a.u.)
ATTGATTAGTAGTAATTAATTAGTTATAAACTACACGCGCCGGAGTCACCTAGTGCAG	58700 fluorescence intensity (a.u.)
GATAAATTGACAATATTACCAAAATTTTAGTAAGATTGGCCGGAGTCACCTAGTGCAG	64900 fluorescence intensity (a.u.)
GAATTGATGGAATTTAGGCCGCCAGCAAGCAAAGACCGAGCGGAGTCACCTAGTGCAG	13300 fluorescence intensity (a.u.)
ATTAACCAGTATTAATAATTGAGGGACGTTGTATACTGGGCGGAGTCACCTAGTGCAG	20500 fluorescence intensity (a.u.)
TAAGCTAATTTGACCGCTGAAAGTGATGGAAAGCAAGCAACGGAGTCACCTAGTGCAG	4480 fluorescence intensity (a.u.)
CCACGCCAATTAGCATCCCACGTTTCGCCTTTGATTGTGGCGGAGTCACCTAGTGCAG	10600 fluorescence intensity (a.u.)
TGCTAGTTAATATAATCTACTAATTAAAATAGTCGATTGACGGAGTCACCTAGTGCAG	6000 fluorescence intensity (a.u.)
TGATTTAATTAATTAATTAATGGCCTTGTTATTGGATGCTCGGAGTCACCTAGTGCAG	47100 fluorescence intensity (a.u.)
TGGGTGATTGATTAGTACTACTGCTGCATCTGCACTGCATCGGAGTCACCTAGTGCAG	38400 fluorescence intensity (a.u.)
ACGGATTAATTAGGCTTAATAAATTTGCCTCGCGGTTTCTCGGAGTCACCTAGTGCAG	39200 fluorescence intensity (a.u.)

Sequence	binding signal
TTAATTAGACTGACATGTGGGGTCCGCGTGGGTCCCACCACGGAGTCACCTAGTGCAG	20200 fluorescence intensity (a.u.)
ATGATTGGAGTCAAATTGAACTTGTACTGATGTGGAGGAGCGGAGTCACCTAGTGCAG	53400 fluorescence intensity (a.u.)
CTCCGATTAATGTGGAAATTTCTAACCTCTACAGCGAACGCGGAGTCACCTAGTGCAG	6190 fluorescence intensity (a.u.)
ATTACTTATCTGATTTACGATCCGACTTAACCACTGTATTCGGAGTCACCTAGTGCAG	4150 fluorescence intensity (a.u.)
CATAATTGAGTCTGATTGGCACAAACCTAGAGAACATGCCCGGAGTCACCTAGTGCAG	65500 fluorescence intensity (a.u.)
TTCCTTTGATTGATCATGAGGTGGGCTGGGGCTGAGATGGCGGAGTCACCTAGTGCAG	59400 fluorescence intensity (a.u.)
TAATAACTTATACTGATATTGATTACTCCCTCCATCCCTACGGAGTCACCTAGTGCAG	11800 fluorescence intensity (a.u.)
CAGATCAATTTATCGAGATTGATCAAAAGCAAGATGATGCCGGAGTCACCTAGTGCAG	35000 fluorescence intensity (a.u.)
CGACTGATTGGTTGGGGTCATGGTTGGAACAAAATTTCCTCGGAGTCACCTAGTGCAG	52800 fluorescence intensity (a.u.)
TGCACCAATTTGATTGATACCAATTTGCTTTAATTTCGTCCGGAGTCACCTAGTGCAG	57200 fluorescence intensity (a.u.)
GCCAAATTAGATGGAAAGTTGGTTATATAGGTGTTTATATCGGAGTCACCTAGTGCAG	29100 fluorescence intensity (a.u.)
TGACTCTTATTTAACGACTGATTGTTGTCAAGATAATGAACGGAGTCACCTAGTGCAG	3770 fluorescence intensity (a.u.)
TTATGATTTAATTAGCGATTAATTATCCTAATTAGTGATTCGGAGTCACCTAGTGCAG	62200 fluorescence intensity (a.u.)
AGATAATTGTGAAATAATTATATTGCGATTTGATAAAGTACGGAGTCACCTAGTGCAG	14700 fluorescence intensity (a.u.)
TTTAATTTTATGTTTTGATTTTAATCTATATCTCTTCTCTCGGAGTCACCTAGTGCAG	22600 fluorescence intensity (a.u.)
CACATTCAGTTCTAGATTAATTTATTTTGGATGAATGTATCGGAGTCACCTAGTGCAG	6060 fluorescence intensity (a.u.)
TTTGATTTGGGAAAGATAATATATCTTGCTACTTTGTCTTCGGAGTCACCTAGTGCAG	18200 fluorescence intensity (a.u.)
CGCGCCAATCATCTCCCGCTCCCTCTTATCCTCCCCTCTCCGGAGTCACCTAGTGCAG	14100 fluorescence intensity (a.u.)
ACTTACAAATTTTGTACTCAATTGAGATGTGCTTCGATTGCGGAGTCACCTAGTGCAG	5640 fluorescence intensity (a.u.)
GTTTTGATAAATTGATTTAAAACGCTTTATAAGAAGTGTCCGGAGTCACCTAGTGCAG	43800 fluorescence intensity (a.u.)
TATGATTGATATCCACGAATTGAAGAAGAAGTTGCATTGCCGGAGTCACCTAGTGCAG	55300 fluorescence intensity (a.u.)
ATGATAACTGATTGCAATAAGGTTAGGATGTTGTCACACCCGGAGTCACCTAGTGCAG	52900 fluorescence intensity (a.u.)

Sequence	binding signal
CCAAATTTGATTGGCATCTCAAAACTGTCGTATAATTGGGCGGAGTCACCTAGTGCAG	65500 fluorescence intensity (a.u.)
TTAAATTATATTTATATCAAATTATACTTTGATCAATACTCGGAGTCACCTAGTGCAG	39900 fluorescence intensity (a.u.)
TGATTCAAATGATTGAAGCTTTCCAAAACCTATGAAATTCCGGAGTCACCTAGTGCAG	17700 fluorescence intensity (a.u.)
TAGGATTTGACCATAGTAAATTAATTTGGAGGAATTGTTTCGGAGTCACCTAGTGCAG	3990 fluorescence intensity (a.u.)
CCACCGTGATTTTCGCTCCCATCACCGCGCGAGGACTCCGCGGAGTCACCTAGTGCAG	3320 fluorescence intensity (a.u.)
AATAATGATAACTGATAAGGGTTTGTTTAGTCTGGATGAACGGAGTCACCTAGTGCAG	18800 fluorescence intensity (a.u.)
ATTAATTATCAGTGAGCACAAGCCTGGCATGTAAATCATGCGGAGTCACCTAGTGCAG	24800 fluorescence intensity (a.u.)
TGCCCTTACCTGTGGTTTCTCCCGCGGCGGCGGGGTGGAGCGGAGTCACCTAGTGCAG	65500 fluorescence intensity (a.u.)
TGAATTACTCAATTGAATTGGTGTTATGTAATAAACTGCTCGGAGTCACCTAGTGCAG	5970 fluorescence intensity (a.u.)
TGGGGTATCTAGTCAATCATACAATATTTTGTTTTGCTAACGGAGTCACCTAGTGCAG	7400 fluorescence intensity (a.u.)
TATAAATAACTTTGAAGATTGAATCGACATATCATACGATCGGAGTCACCTAGTGCAG	21200 fluorescence intensity (a.u.)
GCTCTAATAATTGAATAATTTGATTTGTTTTATTTAAATCCGGAGTCACCTAGTGCAG	30100 fluorescence intensity (a.u.)
TCAATTAATATATAATTGGCATTGGGTTTGATCATCTCTGCGGAGTCACCTAGTGCAG	50700 fluorescence intensity (a.u.)
AATTGCGTGATTGTGCTAATCAAAATGCAGAATTGGATATCGGAGTCACCTAGTGCAG	23000 fluorescence intensity (a.u.)
TTCTATGATTGATTGGTCGATAGGAAGACATATAACAGCGCGGAGTCACCTAGTGCAG	65500 fluorescence intensity (a.u.)
CAACCAATAAATTAGAACTCCATCTCGATCATGGTGTTATCGGAGTCACCTAGTGCAG	4370 fluorescence intensity (a.u.)
TAAGGTGCAGATTGATTTGCCATCCCAGAGCAGCAGCTTGCGGAGTCACCTAGTGCAG	29500 fluorescence intensity (a.u.)
TGATTTGGCTGATTAGATGCAATTTAGTCCTGCCACTGTGCGGAGTCACCTAGTGCAG	16900 fluorescence intensity (a.u.)
CCCCAAATCCCACTCCAATCACCACCGCTTCTTCTCCTCCCGGAGTCACCTAGTGCAG	6580 fluorescence intensity (a.u.)
TAAATTGTACATGATATATGTCAAGTGTCAACGTCTGATTCGGAGTCACCTAGTGCAG	5030 fluorescence intensity (a.u.)
